Assay outcomes deposited in PubChem by Sanford-Burnham Center for Chemical Genomics.
Hits are enriched below; roughly 4.1% of the tested compounds scored in any of these assays.
beta cell repl – inducers of beta-cell replication in MIN6 cells; MIN6 cells proliferation, ATPlite luminescence, 48 h; cells starved in 0.2% serum; 100% = growth in 10% serum; hit rate 0.29% among 330,000; proliferation, % at 10 µM; AID 2380;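 active = compounds whose signal lies at least 3.5 SD above the mean of all wells on their plate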
FAS-TE inh – blocks the thioesterase domain of human fatty acid synthase; AID 602261; P49327; inhibition, % at 15 µM; hit rate 0.67% among 360,000; recombinant FAS-TE, OMFH fluorogenic substrate, fluorescence endpoint;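 active = compounds whose normalised, plate-corrected inhibition of enzyme fluorescence in the single-dose primary screen is 50% or more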
MPTP block – inhibitors of mitochondrial permeability transition pore; isolated mouse mitochondria, Ca2+ swelling absorbance, 30 min; hit rate 1.4% among 360,000; AID 602449; inhibition, % at 10 µM;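 active = inhibition of 50% or more, scaled per plate between neutral and stimulator controls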
p-CIP stab down – p/CIP protein destabilization; F442A p/CIP-EGFP cells, EGFP fluorescence, 16 h; decrease of EGFP signal, % at 10 µM; hit rate 0.01% among 290,000; AID 1984;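 active = EGFP signal decrease of at least 30% at 10 µM or well 3 SD below plate mean, unless failing retest; inactive = the rest, including hits failing retest or dose response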
GRIN3A LBD mod – modulates the human NR3A ligand-binding domain; NR3A LBD differential scanning fluorimetry, Tm shift; 0% = protein alone, 100% = glycine-bound protein; hit rate 2.5% among 340,000; Tm shift relative to glycine control, % at 25 µM; AID 1259313;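 active = melting temperature shift of at least 10% of the positive control shift, at one fixed dose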
FAS-TE inh conf – FAS thioesterase (human) inhibition, confirmation; shares compounds with FAS-TE inh; recombinant FAS-TE, OMFH fluorogenic substrate, fluorescence; inhibition, % at 15 µM; hit rate 45% among 2,300; AID 624325;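 active = compounds inhibiting the enzyme by at least 50% at 15 µM in any one of the replicates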
A number is an active result; 0 = inactive; - = not tested or not shown.

SMILES	beta cell repl	FAS-TE inh	MPTP block	p-CIP stab down	GRIN3A LBD mod	FAS-TE inh conf
COc1cccc(-c2cc(C(=O)Nc3ccc([N+](=O)[O-])cn3)c3ccccc3n2)c1	0	51.5	0	0	0	0
CCCCNC(=O)c1nc(C2CCN(S(=O)(=O)c3cccc(C(F)(F)F)c3)CC2)oc1-c1ccccc1	-	0	0	-	-	-
C[C@@]12C(=O)Nc3cc(F)ccc3C(=O)N1[C@H]1c3ccccc3OC[C@@H]1[C@@H]2c1ccccc1	0	68.8	0	-	0	47.6
CC(=O)NC(c1ccc(F)c(F)c1)c1nc(-c2ccccc2C)cs1 (stereo not given)	-	0	0	-	-	-
COc1cc(C2c3c(c(C)c(C)oc3=O)Oc3c(C)c(C)oc(=O)c32)ccc1OS(=O)(=O)c1ccc(C)cc1	0	83.8	0	-	0	0
Cc1ccc(-c2c(C(=O)N/N=C/c3ccc(OC(C)C)cc3)nnn2-c2nonc2N)cc1	0	0	0	0	0	-
O=C(CC[C@H]1O[C@@H](n2ccc(=O)[nH]c2=O)[C@H](O)[C@@H]1O)N[C@@H](Cc1ccccc1)C(=O)NCC1CCCCC1	-	0	0	-	-	-
O=C(Cn1cnc2cc([N+](=O)[O-])ccc2c1=O)Nc1ccc2c(c1)OCO2	0	75	0	0	0	53
COCCCn1c(=O)cc(C)[nH]c1=S	0	0	0	0	0	-
COc1ccc(NS(=O)(=O)c2cccc(C(=O)N/N=C(\C)c3cccnc3)c2)cc1	0	0	0	-	0	-
CCOC1=C2[C@H](c3ccccc3)N(S(=O)(=O)c3ccccc3)C[C@H]2n2c(=O)n(-c3ccccc3)c(=O)n2C1	-	73	0	-	-	0
CC(C)Nc1nc(Nc2ccc(Cl)cc2F)c2sccc2n1	-	0	0	-	-	-
CC(C)COc1ccc(C(=O)N/C(=C\c2cccc([N+](=O)[O-])c2)C(=O)O)cc1	0	62	0	0	0	77
COc1ccccc1Nc1nc(-c2cccc([N+](=O)[O-])c2)nc2ccccc12	0	0	0	0	0	-
NC(=O)C1CCN(C(=O)C(=O)c2cn(CC(=O)N3CCCCCC3)c3ccccc23)CC1	0	0	0	0	0	-
COC12CC(=O)C(C(C)=O)=C(O)C1(C)c1c(O)c(C)c(O)c(C(C)=O)c1O2 (stereo not given)	-	0	0	-	-	-
Cc1ccc(NC(=O)c2ccc(-c3cc(Cl)ccc3Cl)o2)c(C)c1	-	0	0	-	-	-
O=C(NNC(=O)c1csc(-c2cccs2)n1)c1ccc(Cl)cc1	-	0	0	-	-	-
CC(C)CCNC(=O)C1CC(c2cccc([N+](=O)[O-])c2)=NO1 (stereo not given)	0	53	0	0	0	59
COc1ccc(C(=O)NCCNc2nc3cc(C)cc(C)c3cc2C#N)nc1	-	-	0	-	-	-
COc1cc2c(cc1NC(=O)c1cc(-c3ccccn3)nc3ccccc13)oc1ccccc12	0	57.2	0	0	0	0
COc1cc2cc(CN(Cc3cccs3)C(=S)Nc3ccc(C)cc3)c(=O)[nH]c2cc1OC	0	76	0	0	12	0
Cc1ccc([N+](=O)[O-])cc1S(=O)(=O)NCC1COc2ccccc2O1 (stereo not given)	0	66	0	0	0	60
COc1ccc(S(=O)(=O)N2CCc3ccccc3C2)cc1C(=O)O	0	0	0	0	0	-
O=[N+]([O-])c1ccc(S(=O)(=O)NN=Cc2ccc3c(c2)OCO3)cc1	-	64	0	-	0	72
SMILES	beta cell repl	FAS-TE inh	MPTP block	p-CIP stab down	GRIN3A LBD mod	FAS-TE inh conf
CC(C)(C)C(=O)Nc1cccc2[nH]ncc12	0	0	0	0	0	-
NNC(=O)c1ccc(N2CCc3ccccc32)c([N+](=O)[O-])c1	0	0	0	0	0	-
CCOC1=C2CN(S(=O)(=O)c3ccc(Cl)cc3)[C@H](c3ccccc3)C[C@@H]2N(S(=O)(=O)c2ccc(C)cc2)[C@H](c2ccccc2)C1	-	0	0	-	-	-
CCOC(=O)c1ccc(-c2c(-c3cc(OC)c(OC)c(OC)c3)noc2C)cc1F	0	0	0	0	0	-
O=C(O)CC(NC(=O)CCC1CCCCC1)c1cc([N+](=O)[O-])ccc1Cl (stereo not given)	0	60.3	0	0	0	67.3
O=C(CCNC(=O)c1ccc([N+](=O)[O-])cc1)NCC1COc2ccccc2O1 (stereo not given)	0	0	0	-	0	-
Cc1cccc(N2CCN(S(=O)(=O)c3ccc4c(c3)CC(C)N4C(=O)C3CC3)CC2)c1C (stereo not given)	0	64.9	0	0	0	0
O=C(O)CN1C(=O)c2ccc(Oc3ccc([N+](=O)[O-])cc3)cc2C1=O	0	0	0	0	0	-
O=C(NCCCc1ccccc1)c1ccc([N+](=O)[O-])cc1Cl	0	84	0	0	0	88
Cc1ccc(F)c(S(=O)(=O)NC(=O)C2(C)CCN2C(=O)Cc2ccsc2)c1 (stereo not given)	-	0	0	-	-	-
Cc1ccc(S(=O)(=O)c2c(C(=O)c3ccccc3)cnc3cc4c(cc23)OCCO4)cc1	0	69.8	0	0	0	0
O=C(Cn1cc([N+](=O)[O-])ccc1=O)NCC1COc2ccccc2O1 (stereo not given)	0	52	0	-	0	55
COc1ccc(C(=O)NCCNc2ncc(C(F)(F)F)cc2Cl)cc1[N+](=O)[O-]	0	53	0	0	0	47
O=C1c2ccccc2C(=O)N1CCCCN(C(=O)c1cc([N+](=O)[O-])cc([N+](=O)[O-])c1)c1ccc(Cl)cc1	0	54.0	0	0	0	0
O=[N+]([O-])c1cc(C(F)(F)F)ccc1N1CCC(O)CC1	0	0	0	0	0	-
COC(=O)[C@@]1(Cc2ccc(OC)cc2)[C@H]2c3cc(C(=O)N4CCCC4)n(Cc4ccsc4Br)c3C[C@H]2CN1C(=O)c1ccccc1	-	51.0	0	-	-	0
C[C@@H]1CCCCO[C@@H](CN(C)CC2CC2)[C@@H](C)CN([C@H](C)CO)C(=O)c2cc(N(C)C)ccc2O1	-	0	0	-	-	-
O=C(NCCc1cccc(Cl)c1)c1cc([N+](=O)[O-])ccc1Cl	0	64	0	0	0	0
